Compound activity (PubChem BioAssay)
BaF3 parental – reduces parental Ba/F3 cell viability, JAK2V617F counter-screen | AID 1486 | actives 1.1% (n = 220,000) | inhibition, % at 5.6 µM | CellTiter-Glo ATP luminescence;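 active = inhibition above a per-campaign cutoff, the mean inhibition of all tested compounds plus 3 SD, cut at about 27% in these data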;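 note: 0% = DMSO wells and 100% = JAK Inhibitor I control wells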
Ba/F3 V617F tox – loss of viability in JAK2V617F-driven Ba/F3 cells | AID 1446 | inhibition, % at 5.6 µM | Ba/F3 EpoR-JAK2V617F viability, ATP luminescence | actives 1.1% (n = 220,000);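 active = inhibition above the campaign mean plus 3 SD over all tested compounds, cut at about 24% in these data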;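 note: cytokine-independent growth of Ba/F3 cells driven by EpoR plus mutant JAK2; 0% = DMSO-treated cells and 100% = JAK inhibitor I control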
IEC-6 tox – IEC-6 cytotoxicity, counter-screen for KLF5 inhibitors | AID 1825 | luminescence viability | inhibition, % at 5 µM | actives 0.78% (n = 290,000); in the data active = inhibition above about 22%;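 note: 0% = plate median of test compound wells and 100% = cytotoxic reference compound wells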
KLF5 inhibitor – kruppel-like factor 5 inhibition | actives 0.23% (n = 290,000) | AID 1700 | inhibition, % at 5 µM | DLD-1 KLF5 promoter-luciferase reporter, luminescence;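 active = inhibition above a per-plate limit of that plate's mean compound inhibition plus 3 SD, cut at about 60% in these data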;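 note: 0% = DMSO wells and 100% = LY294002 at 200 µM; higher means less KLF5 promoter-driven luciferase light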
APP transl inh – APP translation inhibition | SH-SY5Y APP 5'UTR-luciferase reporter, luminescence | inhibition, % at 2 µM | actives 0.82% (n = 190,000);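 active = inhibition above a set limit, derived from the sample mean plus 3 SD, cut at about 45% in these data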
aSyn UTR inh – MLPCN primary screen, SNCA 5' untranslated region; alpha-synuclein 5'UTR reporter, inhibitor activity; inhibition, % (tested at 7.5 µM); actives 0.82% (n = 300,000); AID 1813; in the data active = inhibition above about 60%;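 note: H4 neuroglioblastoma cells stably carrying SNCA 5'UTR luciferase fusion; 0% = DMSO wells and 100% = positive control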
BaF3 tox 2 – counter-screen for JAK2V617F inhibitors: parental Ba/F3 viability inhibitors; shares compounds with Ba/F3 V617F tox; CellTiter-Glo luminescence; cells kept alive by added IL-3; inhibition, % at 5.6 µM; actives 31% (n = 580);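 active = cell growth inhibition above the hit limit set in the earlier mutant JAK2 cell screen, cut at about 27% in these data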;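 note: plate controls were DMSO-treated cells for no effect and JAK Inhibitor I control wells for full effect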
JAK2V617F conf – confirmation: loss of viability in JAK2V617F-dependent Ba/F3 cells; shares compounds with Ba/F3 V617F tox; Ba/F3 EpoR-JAK2V617F viability, CellTiter-Glo luminescence; inhibition, % at 5.6 µM; actives 66% (n = 580);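 active = mean inhibition above the hit cutoff derived in the earlier primary screen, cut at about 25% in these data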;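 note: 0% = DMSO-treated cells and 100% = JAK inhibitor I control wells; higher means lower luminescence from reduced cell ATP and viability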
* marks the source's active call; other numbers are inactive results; . = no result shown. Compounds with a hit are over-represented: about 2.2% of the library has one in this group of screens.

SMILES	BaF3 parental	Ba/F3 V617F tox	IEC-6 tox	KLF5 inhibitor	APP transl inh	aSyn UTR inh	BaF3 tox 2	JAK2V617F conf
Cc1cc(=O)[nH]c(SCC(=O)OCc2ccccc2)c1C#N	8.7	-1.1	-4.7	0.8	-17.2	0.1	.	.
Cc1ccn2c(NC3CCCC3)c(-c3ccccn3)nc2c1	6.8	3.2	1.8	-48.5	1.4	-46.8	.	.
O=C(Nc1ccon1)Nc1ccc(F)cc1F	.	.	13.3	-15.6	.	-10.9	.	.
Nc1nc(Nc2ccc(Cl)cc2)nc2ccccc12	4.2	6.0	17.0	32.2	-114.6	7.6	.	.
COc1cccc(-n2nnnc2S(C)(=O)=O)c1	2.3	51.7*	39.0*	21.6	4.0	10.3	32.1*	95.3*
Cc1ccc(C)c(C(=O)COC(=O)CN2C(=O)C3C4CCC(C4)C3C2=O)c1 (configuration not stated)	.	.	6.7	-3.1	.	-12.6	.	.
CC[N+](CC)(CC#Cc1ccccc1)CC(=O)c1ccc(Cl)cc1	3.1	1.4	7.8	-31.3	3.0	-20.1	.	.
N/C(=N\OC(=O)c1cccc(Br)c1)c1ccc(Br)cc1	0.7	35.0*	6.6	6.7	5.4	-95.8	-3.0	-2.1
Cc1ccc(Nc2nc(N)nc(CCl)n2)cc1	0.9	33.9*	-1.8	-31.1	.	-53.2	-0.5	57.9*
Nc1ccccc1Nc1cccc(C(F)(F)F)c1	0.5	41.9*	-8.5	-37.6	6.7	-51.7	40.4*	92.8*
O=C(Nc1ccc(N2CCOCC2)cc1)c1ccc(S(=O)(=O)NCc2ccco2)cc1	-1.3	3.5	1.1	16.3	.	-54.7	.	.
CCC(=O)c1cn(CC(=O)OC)c2ccccc12	2.2	-2.7	-5.3	-27.8	68.0*	-18.5	.	.
O=C(OCC(=O)N1CCCC1=O)C1CCN(S(=O)(=O)c2c(Cl)cccc2Cl)CC1	.	.	4.6	11.3	.	-7.5	.	.
CCN1/C(=C/c2ccc3cc(C)ccc3[n+]2C)Sc2ccc3sccc3c21	62.4*	77.9*	15.8	-12.4	19.7	.	.	.
O=C(O)CC(c1cccc(O)c1)N1Cc2ccccc2C1=O (configuration not stated)	.	.	5.8	-12.8	.	-3.4	.	.
Cc1cc(F)ccc1NCc1ccncc1	0.5	50.1*	-4.9	-11.2	-9.5	-13.5	-4.0	-3.9
O=C(c1ccccc1)C(CCC(CN1CCOCC1)C(=O)c1ccccc1)CN1CCOCC1 (configuration not stated)	4.3	44.2*	8.8	-14.3	90.3*	-5.0	19.4	99.5*
Cc1nc(NCc2ccco2)c2c(C)c(C)sc2n1	3.7	26.8*	18.5	2.8	3.5	-176.5	34.1*	84.5*
O=C1C(Cc2ccccc2)Nc2ncnc(N3CCc4ccccc4C3)c2N1Cc1ccc(Br)cc1 (configuration not stated)	.	.	.	.	.	4.0	.	.
NS(=O)(=O)c1ccc(Sc2nc3ccccc3s2)c([N+](=O)[O-])c1	21.4	65.3*	4.1	-23.5	.	66.6*	35.8*	93.3*
COc1cc(CC(=O)NCc2ccc3c(c2)OCO3)cc(OC)c1OC	4.9	-2.0	-4.5	-27.6	-4.6	6.1	.	.
C#CC[N+](C)(C)CC#Cc1ccc(Cl)cc1	18.3	32.0*	3.5	-2.3	6.8	11.0	28.5*	82.9*
CS(=O)(=O)c1ccc(S(=O)CC(=O)OCc2ccccc2)c([N+](=O)[O-])c1 (configuration not stated)	-5.0	42.8*	-6.3	-6.9	48.4*	-44.8	.	.
COCCN(CC(=O)NCC1CCCO1)C(=O)CCC(=O)Nc1cc(C)on1 (configuration not stated)	0.6	34.9*	-6.2	2.4	-3.1	7.6	-5.5	-8.1
O=C(NCc1cccs1)C1CCCN1C(=O)Nc1ccccc1[N+](=O)[O-] (configuration not stated)	.	.	-0.4	-5.8	.	6.9	.	.
SMILES	BaF3 parental	Ba/F3 V617F tox	IEC-6 tox	KLF5 inhibitor	APP transl inh	aSyn UTR inh	BaF3 tox 2	JAK2V617F conf
COc1cccc(CC2(CO)CCN(Cc3cnc(N4CCOCC4)s3)CC2)c1	2.2	-2.8	-1.5	-21.0	2.3	0.2	.	.
CC(C)(C)C1CCC(OC(=O)CN2CCOCC2)CC1 (configuration not stated)	4.2	-0.1	-0.9	9.9	-15.8	-107.9	.	.
CCCC(C)NC(=O)COc1ccc(S(=O)(=O)c2ccc(OCC(=O)NC(C)CCC)cc2)cc1 (configuration not stated)	6.7	2.9	-6.0	-35.8	-13.4	25.8	.	.
CN1CCN(CCCN(Cc2cccs2)C(=S)Nc2ccc(Cl)cc2)CC1	23.2	34.2*	-2.5	-0.5	-10.4	11.4	27.6*	45.5*
Cc1ccc(S(=O)(=O)N2CCC(C(=O)OCC(=O)N(C)C3CCCCC3)CC2)cc1C	.	.	.	.	.	-14.6	.	.
Cc1cc(C)nc(/N=C(\N)Nc2ccc(OCc3ccccc3)cc2)n1	11.3	34.1*	8.3	-87.2	6.2	12.5	4.6	38.9*
Cc1ccc(NC(=O)/C=C/c2ccc([N+](=O)[O-])s2)c(C)c1	-2.0	11.4	-0.8	-9.5	93.3*	-93.0	.	.
COc1ccc(/C=N/n2c(SC)nnc2-c2ccccc2)c(OC)c1OC	79.4*	85.8*	68.4*	39.6	44.4	.	.	.
COc1ccc(CCNS(=O)(=O)CCNC(=O)c2ccc(OC)cc2)cc1	.	.	.	.	.	-15.6	.	.
Fc1cccc(NC(=S)NNc2c3ccccc3nc3ccccc23)c1	7.3	-3.0	8.4	-20.1	53.5*	-7.5	.	.
COc1cccc(/C=N/NC(=O)c2c(C)nc3ccc(Br)cn23)c1O	6.7	24.4*	6.2	49.4	61.1*	71.0*	62.1*	65.6*
C/C(=N\NC(=O)c1nnn(-c2nonc2N)c1CN(C)c1ccccc1)c1ccc(O)cc1	.	.	-9.3	-24.4	.	18.3	.	.
COc1ccc(-c2nn(-c3ccccc3)cc2C(=O)NC(=S)NNC(=O)c2ccncc2)cc1	3.6	5.1	24.7*	19.9	49.9*	72.5*	.	.
O=C(c1ccc(CS(=O)c2cccc(Cl)c2)o1)N1CCN(c2ccccn2)CC1 (configuration not stated)	.	.	3.5	9.3	.	9.6	.	.
COc1ccccc1CCC(=O)Nc1ccc2c(c1)CN(Cc1ccc(CO)o1)CC2	.	.	-0.4	-30.7	.	9.6	.	.
O=[N+]([O-])c1cc(/C=N/Nc2nc3ccccc3[nH]2)c(O)cc1O	-4.1	29.8*	1.8	22.7	50.5*	59.1	68.0*	81.1*
Clc1ccc(-c2cn(-c3ccc(Cl)cc3)c3[n+]2CCCCC3)cc1	62.1*	46.3*	1.5	-13.8	.	-21.6	.	.
CCN(CC)S(=O)(=O)c1cccc(-n2c(O)c(C=Nc3ccccc3C(=O)O)c3ccccc3c2=O)c1	9.8	26.2*	16.9	-20.6	.	-57.6	9.3	54.7*
CCC(=O)NC(Cc1ccccc1)c1ccc2c(c1)OCCCO2 (configuration not stated)	30.8*	38.7*	-3.3	-35.8	-11.1	-10.7	.	.
